# Test results from PubChem BioAssay (NCATS).
# Inconclusive results are not listed. A call without a number means that no potency is given here. Active and inactive are the calls of the source. The call rests on the fitted dose curve; in most records, active means well fitted inhibition curve with a large enough effect; inconclusive means small, poorly fitted or top-dose-only effect; inactive means flat fitted curve, though single readings scatter.
# Assay: BET inhibitor-based combinations targeting novel dependencies in MECOM-rearranged (r) AML: AML-194 cell line (AID 2202237; further: nearly all actives have a fitted effect of over 40% in size)
# Details: AML-194 (MECOM-r AML) viability, CellTiter-Glo, 48 h; series mostly up to 46 µM
# How it was run: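 Viability of cells (500 per well) is scored by luminescent CellTiter-Glo at 48 hr post-dosing. Eleven-point titrations are normalized to DMSO and empty controls and reduced to AUC values.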
# Potency means the concentration at half of the fitted maximal effect.
row,SMILES,Potency
1,O=C(Cc1ccccc1)Nc1nnc(CCSCCc2nnc(NC(=O)Cc3ccccc3)s2)s1,inactive
2,CS[C@H]1SC[C@@H]2C(=O)N(C)[C@H](C(C)C)C(=O)OC[C@H](NC(=O)c3cnc4ccccc4n3)C(=O)N[C@H](C)C(=O)N(C)[C@H]1C(=O)N(C)[C@H](C(C)C)C(=O)OC[C@H](NC(=O)c1cnc3ccccc3n1)C(=O)N[C@H](C)C(=O)N2C,13.2 nM (active)
3,C[C@H](NC(=O)/C(C#N)=C/c1cccc(Br)n1)c1ccccc1,9340 nM (active)
4,O=C1CC(c2c[nH]c3ccc(F)cc23)C(=O)N1 (centres undefined),inactive
5,CNC(=O)[C@H](Cc1c[nH]c2ccccc12)NC(=O)[C@@H](CC(=O)NO)CC(C)C,inactive
6,COc1cc(-c2cn(C)c(=O)c3cnccc23)cc(OC)c1CN(C)C,inactive
7,COc1cc([C@@H](CC(=O)O)c2ccc(C)c(CN3C[C@@H](C)Oc4ccccc4S3(=O)=O)c2)cc2nnn(C)c12,inactive
8,CC(=O)c1ccc2c(c1)c1cc(C(C)=O)ccc1n2CCNC(C)C,1320 nM (active)
9,COc1cc2c(NC3CCN(C)CC3)nc(N3CCCN(C)CC3)nc2cc1OCCCN(C)C,inactive
